Results reported in PubChem BioAssay (Tox21).
Results filed as inconclusive are left out. Where a call stands in place of a potency, no number is given. Active and inactive are the calls of the source. The call rests on the fitted dose curve; in most records, active means well fitted cell-killing curve with a large enough effect in the repeat runs; inconclusive means weak or mixed curves, or effect the other way; inactive means no such curve, though single readings can be large or run the other way.

Assay: qHTS assay to identify small molecule agonists of the farnesoid-X-receptor (FXR) signaling pathway - cell viability counter screen (AID 743218); further: nearly all actives have a fitted effect of over 45% in size
Details: FXR-bla HEK293T viability, CellTiter-Glo luminescence, 16 h; series mostly up to 62.6 µM
From the text: U.S. Tox21 Program National Center for Advancing Translational Sciences [NCATS] NIH Chemical Genomics Center [NCGC] U.S. Environmental Protection Agency [EPA] National Institutes of Environmental Health Sciences [NIEHS] National Toxicology Program [NTP] U.S. Food and Drug Administration [FDA] Tox21 Assay Overview: The farnesoid-X-receptor (FXR), a nuclear hormone receptor, is highly expressed in liver, intestine, kidney and adrenal cortex. Natural ligands of FXR are the bile acids (Cholic acid, Chenodeoxy cholic acid etc). FXR is an important regulator of diverse metabolic pathways, including the bile acid homeostasis, lipid and glucose metabolisms. FXR regulates the expression of target genes by binding either as a monomer or as a heterodimer with the retinoid X receptor (RXR). Numerous studies have reported that FXR exerts protective function during cholestasis, diabetes, liver regeneration, and cancer. To identify compounds that activate FXR signaling, GeneBLAzer FXR-UAS-bla HEK 293T cell line (Invitrogen, Carlsbad, CA) containing a beta-lactamase reporter gene under the control of a UAS response element was used to screen the Tox21 10K compound library. The cytotoxicity of the Tox21 compound library against the FXR-bla cell line was tested in parallel by measuring the cell viability using CellTiter-Glo assay in the same wells.
Tox21 Assay Protocol Summary: FXR-bla cells were dispensed at 5000 cells/5uL/well in 1536-well black wall/clear bottom plates using a Multidrop Combi (Thermo Fisher Scientific, Waltham, MA) dispenser. After the assay plates were incubated at 37 C and 5% CO2 for 5 h, 23 nL of compounds dissolved in DMSO, positive controls or DMSO only was transferred to the assay plate by a Pintool station (Kalypsys, San Diego, CA). The assay plates were incubated at 37C for 16 h. After 1 uL of LiveBLAzerTM B/G FRET substrate was added using a Bioraptr Flying Reagent Dispenser (FRD) workstation (Beckman Coulter, Indianapolis, IN), the plates were incubated at room temperature for 2 h, and fluorescence intensity was measured by an Envision plate reader (PerkinElmer, Shelton, CT). For cell viability readout that measures cytotoxicity, 4uL/well of CellTiter-Glo reagent was added into the assay plates using a Bioraptr FRD. After 30 min incubation at room temperature, the luminescence intensity in the plates was measured using a ViewLux plate reader (PerkinElmer).
Potency means the concentration at half of the fitted maximal effect.

Q: Which Potency does the source give for `Oc1cc(Cl)cc(Cl)c1Cl` here?
A: Its Potency is “inactive”.

Q: For `Nc1ccc(NCCO)c([N+](=O)[O-])c1`, which Potency is on record?
A: Its Potency is “inactive”.

Q: Which Potency does the source give for `Cc1c2ccccc2c(C)c2c1ccc1ccccc12` here?
A: Its Potency is 21.9 µM (active).

Q: With `COCCOc1cc2cc(C(=O)NC3CCN(C(C)C)CC3)n(CC(=O)Nc3ccc(Cl)cn3)c2cn1` as the compound, how does the Potency read?
A: Its Potency is “inactive”.

Q: With `Oc1ccccc1O` as the compound, how does the Potency read?
A: The Potency was “inactive”.

Q: Which Potency does the source give for `Cc1cccc2cccnc12` here?
A: Its Potency is “inactive”.

Q: With `O=C(Nc1ccc2c(O)c(N=Nc3ccc(N=Nc4ccc(S(=O)(=O)O)cc4)cc3)c(S(=O)(=O)O)cc2c1)c1ccccc1` as the compound, how does the Potency read?
A: Its Potency is “inactive”.

Q: Which Potency does the source give for `CCN(CCN)c1cccc(C)c1` here?
A: The Potency was “inactive”.

Q: With `Cc1cccc(C(=O)O)c1O` as the compound, how does the Potency read?
A: Its Potency is “inactive”.

Q: Which Potency does the source give for `OC1CCC(C2CCCCC2)CC1` (stereo not given) here?
A: Its Potency is “inactive”.

Q: Which Potency does the source give for `CCCC[P+](C)(CCCC)CCCC` here?
A: The Potency was “inactive”.

Q: For `C=CCn1c(=O)n(CC=C)c(=O)n(CC=C)c1=O`, which Potency is on record?
A: The Potency was “inactive”.

Q: Which Potency does the source give for `CC(CCc1ccccc1)NCC(O)c1ccc(O)c(C(N)=O)c1` (stereo not given) here?
A: The Potency was “inactive”.

Q: With `CC(=O)OCC=C(C)C` as the compound, how does the Potency read?
A: The Potency was “inactive”.

Q: For `Cc1ccc(O)c(N)c1`, which Potency is on record?
A: The Potency was “inactive”.

Q: Which Potency does the source give for `O=c1oc2cc(O)ccc2c2oc3cc(O)ccc3c12` here?
A: Its Potency is “inactive”.

Q: With `CCCCCC(C)OC(=O)COc1ccc(Cl)c2cccnc12` (stereo not given) as the compound, how does the Potency read?
A: Its Potency is “inactive”.

Q: Which Potency does the source give for `CCCCCc1ccc(Cl)cc1` here?
A: The Potency was “inactive”.

Q: Which Potency does the source give for `O=c1[nH]c2ccccc2n1CCCN1CCN(C(c2ccccc2)c2ccccc2)CC1` here?
A: The Potency was 26.6 µM (active).

Q: Which Potency does the source give for `Cc1c(C)c2c(c(C)c1O)CC[C@@](C)(CCC[C@H](C)CCC[C@H](C)CCCC(C)C)O2` here?
A: Its Potency is “inactive”.

Q: Which Potency does the source give for `CC1(C)CCC[C@]2(C)[C@H]3CC(=O)O[C@]3(C)CC[C@@H]12` here?
A: The Potency was “inactive”.

Q: With `COC(=O)Nc1nc2ccc(C(=O)c3ccccc3)cc2[nH]1` as the compound, how does the Potency read?
A: Its Potency is “inactive”.

Q: Which Potency does the source give for `CCCC1CCC(=O)CC1` here?
A: The Potency was “inactive”.

Q: For `CCCCCCCCCCCCCC[N+](C)(C)C`, which Potency is on record?
A: The Potency was 47.3 µM (active).

Q: With `O=C(/C=C/c1ccc(O)c(O)c1)O[C@@H](C(=O)O)[C@@H](OC(=O)/C=C/c1ccc(O)c(O)c1)C(=O)O` as the compound, how does the Potency read?
A: Its Potency is “inactive”.

Q: With `NC(=O)c1cccc([N+](=O)[O-])c1` as the compound, how does the Potency read?
A: Its Potency is “inactive”.

Q: For `CC(=O)Oc1cc2c(s1)CCN(C(C(=O)C1CC1)c1ccccc1F)C2` (stereo not given), which Potency is on record?
A: Its Potency is “inactive”.

Q: Which Potency does the source give for `C#Cc1ccc(-c2ccccc2F)cc1` here?
A: Its Potency is “inactive”.

Q: With `CC1=CCC(=C(C)C)CC1` as the compound, how does the Potency read?
A: Its Potency is “inactive”.

Q: With `O=C(O)O` as the compound, how does the viability change, negative = cytotoxic read?
A: The viability change, negative = cytotoxic was 5.67% [at 5.95 µM] (inactive).

Q: With `O=C1C(c2[nH]c3ccc(S(=O)(=O)O)cc3c2O)=Nc2ccc(S(=O)(=O)O)cc21` as the compound, how does the Potency read?
A: The Potency was “inactive”.

Q: Which Potency does the source give for `Cc1cc(-n2nc3ccc(Cl)cc3n2)c(O)c(C(C)(C)C)c1` here?
A: The Potency was “inactive”.

Q: Which Potency does the source give for `FC(F)(F)c1cccc(Cl)c1` here?
A: Its Potency is “inactive”.

Q: With `Cc1nc2n(c(=O)c1CCN1CCC(c3noc4cc(F)ccc34)CC1)CCCC2` as the compound, how does the Potency read?
A: The Potency was “inactive”.

Q: With `CCCNCCC` as the compound, how does the Potency read?
A: Its Potency is “inactive”.

Q: For `CCO[Si](OCC)(OCC)OCC`, which Potency is on record?
A: The Potency was “inactive”.

Q: For `Oc1c(I)cc(Cl)c2cccnc12`, which Potency is on record?
A: The Potency was “inactive”.

Q: For `Cc1cc(C)c(/C=C2\C(=O)Nc3ccccc32)[nH]1`, which Potency is on record?
A: Its Potency is “inactive”.

Q: With `OC1CCCc2ccccc21` (stereo not given) as the compound, how does the Potency read?
A: The Potency was “inactive”.

Q: For `CCOC(=O)NNc1ccc(N(CC)CC(C)O)nn1` (stereo not given), which Potency is on record?
A: The Potency was “inactive”.
